Screening data (PubChem)
hNpr1 antagonist – blocks ANP-stimulated signaling of human Npr1 receptor; P16066; HEK293 hNpr1 GloSensor cGMP, ANP-stimulated luminescence; Potency, µM (top dose mostly 46.3 µM), without a hit: at the top dose activity change, negative = inhibition, actives largely listed as inhibitors; 76,000 compounds, 1.6% hits; AID 1347048; calls by dose curve; further: nearly all actives have a fitted effect of over 60% in size
Target sequence (P16066 whole entry, looked up): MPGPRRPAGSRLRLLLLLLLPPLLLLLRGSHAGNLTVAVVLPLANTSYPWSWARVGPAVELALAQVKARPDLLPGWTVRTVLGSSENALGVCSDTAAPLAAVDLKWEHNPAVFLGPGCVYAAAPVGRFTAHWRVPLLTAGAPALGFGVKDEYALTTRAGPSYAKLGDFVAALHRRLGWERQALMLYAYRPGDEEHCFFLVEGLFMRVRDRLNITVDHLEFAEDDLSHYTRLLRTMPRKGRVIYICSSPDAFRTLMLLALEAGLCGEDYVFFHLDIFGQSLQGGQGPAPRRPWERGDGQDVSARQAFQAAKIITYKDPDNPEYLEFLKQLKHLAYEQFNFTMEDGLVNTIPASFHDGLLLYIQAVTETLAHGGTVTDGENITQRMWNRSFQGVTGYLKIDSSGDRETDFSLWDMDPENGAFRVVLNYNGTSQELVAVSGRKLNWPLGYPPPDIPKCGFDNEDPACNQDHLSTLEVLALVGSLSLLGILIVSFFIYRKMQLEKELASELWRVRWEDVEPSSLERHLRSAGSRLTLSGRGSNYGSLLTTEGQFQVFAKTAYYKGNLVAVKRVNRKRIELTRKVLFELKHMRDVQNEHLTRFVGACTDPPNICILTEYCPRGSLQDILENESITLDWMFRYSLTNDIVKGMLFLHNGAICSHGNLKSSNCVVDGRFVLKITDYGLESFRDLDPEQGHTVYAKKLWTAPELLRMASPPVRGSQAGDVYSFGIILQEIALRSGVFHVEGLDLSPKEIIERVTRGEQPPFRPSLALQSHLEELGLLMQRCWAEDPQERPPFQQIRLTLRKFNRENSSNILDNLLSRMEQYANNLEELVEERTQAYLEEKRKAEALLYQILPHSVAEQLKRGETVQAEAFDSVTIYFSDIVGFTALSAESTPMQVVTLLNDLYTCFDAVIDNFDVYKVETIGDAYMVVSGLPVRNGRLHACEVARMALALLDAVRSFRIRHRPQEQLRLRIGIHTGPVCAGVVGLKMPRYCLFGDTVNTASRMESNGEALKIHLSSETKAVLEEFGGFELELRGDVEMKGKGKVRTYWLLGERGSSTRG
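Compound pre-incubated 30 min at room temperature on GloSensor-loaded HEK293 cells stably carrying hNpr1 and the pGS-40F cGMP biosensor. Stimulation uses hNppA at 0.1 nM final; luminescence is taken at baseline and 20 min post-agonist.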
HEK293 tox – HEK 293 cell cytotoxicity | Potency, µM (highest dose often 115 µM), for the others: at the top dose activity change, negative = cytotoxicity, actives largely listed as inhibitors | 94,000 compounds, 6.6% hits | HEK 293 viability, ATP luminescence (CellTiter-Glo), 48-72 h; further: nearly all actives have a fitted effect of over 60% in size
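qHTS cytotoxicity; HEK 293, 250 cells/well; compound pinned; 48 or 72 hr, 37 degree Celsius, 5% CO2, 95% humidity; CellTiter-Glo, 10 min RT; luminescence (ATP).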
NIH3T3 tox – NIH 3T3 cell cytotoxicity; NIH 3T3 viability, CellTiter-Glo ATP luminescence, 48-72 h; Potency, µM (doses to about 96.7 µM), without a hit: at the highest dose activity change, negative = cytotoxicity, hits mostly inhibitors; 94,000 compounds, 4.3% hits; AID 1345082; further: nearly all actives have a fitted effect of over 55% in size
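Luminescent ATP readout (CellTiter-Glo, 10 min RT) after 48 or 72 hr compound exposure of NIH 3T3 cells seeded at 400 cells/well in 1536-well format; quantitative HTS.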
Luciferase inh – Photinus pyralis luciferase inhibition; P08659; purified P. pyralis luciferase, luminescence, biochemical; Potency, µM (series often up to 115 µM), hits mostly inhibitors; 76,000 compounds, 2.5% hits; further: nearly all actives have a fitted effect of over 65% in size
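Purified 10nM P. pyralis luciferase with 10uM D-luciferin and 10uM ATP in 50mM Tris acetate pH 7.5, 10mM Mg acetate, 0.01% Tween-20, 0.05% BSA. qHTS titration; luminescence read by CCD imager.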
The depositor's hits bear a star; i = inactive; ? = inconclusive; / = no result given; ! = not confirmed by another sample; [ ] = remark or other dose. Sampled rows, rich in hits. Any-hit rate of the full collection: about 11%. Unless noted, the call rests on the fitted dose curve; in most records, active means well fitted curve in the direction sought with a large enough effect; inconclusive means small, poorly fitted or top-dose-only effect, or another doubt; inactive means no such curve, though single readings can be large; an effect the other way counts as inactive or inconclusive. On the % scale 0 is the no-effect control and ±100 the full control effect; potency means the concentration at half of the fitted maximal effect.

SMILES | hNpr1 antagonist | HEK293 tox | NIH3T3 tox | Luciferase inh
O=C(C1CC1)N1CCN(c2nccc(Nc3ccccc3F)n2)CC1 | / | 63µM* | ? | /
N#Cc1cccc(-c2c(C(=O)NCC(F)(F)F)nc3sccn23)c1 | / | i | ? | /
Cc1ccc(-c2ccc3nnc(CNC(=O)c4ccco4)n3n2)cc1 | 5% | i | i | i
COC1CN(c2cccc(F)c2)C12CCN(S(=O)(=O)c1cccs1)CC2 (centres undefined) | / | 18µM* | ? | /
c1ccc(Oc2cc3c(cn2)NCCN(Cc2ccsc2)C3)cc1 | 4%[70.6 µM] | ? | -23%[138 µM] | i
O=C1NCCCCCCN(C(=O)c2ccco2)[C@H]2C[C@H](c3nc(Cc4ccccc4)no3)C[C@@H]12 | 1% | ? | ? | i
c1ccc(CN(C2CCOCC2)C2CN(Cc3cncs3)C2)cc1 | / | -6% | -15% | /
Cc1cccc(-c2ccc(CN)cc2)c1 | / | 63µM* | 32µM* | /
O=C(COc1ccccc1)NC1CCCc2c1[nH]c1c(Cl)cccc21 (centres undefined) | -2% | 45µM* | ? | i
COc1ccc(C(=O)N2CCc3nnc([C@@H]4C[C@@H](O)CN4C(C)C)n3CC2)cn1 | -13% | -13% | -18% | i
CN(C)c1ccc(NC(=O)CCn2ccn3nc4c(c3c2=O)CCCC4)cc1 | -1% | ? | -26% | 40µM*
CCn1ncc(N2CCC(NC(=O)Cc3cccc(F)c3)CC2)cc1=O | -2% | i | -4% | i
COc1ccc2ccc(OCc3nc(C(=O)N4CCCC(C)(CO)C4)co3)cc2c1 (centres undefined) | 11µM* | ? | ? | ?
COc1cc2c(cc1OC)C(CNC(=O)c1ccco1)N(C(=O)Nc1cccc(F)c1)CC2 (centres undefined) | 1% | 45µM* | -19% | i
Cc1ccc(CN2CCc3ncc(C(=O)NCCOc4ccccc4)n3CC2)o1 | -10%[70.6 µM] | 50µM* | 35µM* | i
CNc1ccc(-c2noc([C@@H]3CCCN3Cc3cnc4ccccc4c3)n2)cn1 | -19%[70.6 µM] | ? | ? | i
O=C(NCCC1CCCCC1)c1ccc2nccn2c1 | -16%[70.6 µM] | 50µM* | ? | ?
O=C(NC1CCCCC1)C1CCN(C(=O)c2ncn3c2COC(c2ccc(Cl)cc2)C3)CC1 (centres undefined) | -3% | -19% | 1% | ?
COCCNC(=O)[C@H]1C[C@H](Oc2ccccc2)CN1Cc1cccnc1 | 2% | i | i | i
COCC1CN(C)CC12CCN(Cc1ccsc1)CC2 (centres undefined) | 3% | ? | -23% | i
CC(C)c1ccc(C(=O)NCc2ccnc3[nH]ccc23)cc1 | -3%[70.6 µM] | ? | ? | 25µM*
CCCCNC(=O)c1ccc2c(c1)n(Cc1ccc(F)cc1)c(=O)c1ccnn12 | -13% | ? | ? | i
Cc1ccc(CNC(=O)C2CCc3nc(N4CCN(C(=O)C(C)C)CC4)sc3C2)o1 (centres undefined) | -4% | 79µM* | -17% | i
O=C(C1CCCC1)N1CCN(CCn2nc3n(c2=O)CCCC3)CC1 | / | -2% | -13% | /
COc1ccc(F)cc1-c1ccc(CN2CCC(NC(=O)c3ccc(C)cc3)C2)cc1 (centres undefined) | / | 28µM* | 40µM* | /
SMILES | hNpr1 antagonist | HEK293 tox | NIH3T3 tox | Luciferase inh
Cc1nnn2c(C(=O)NCc3ccc(Cl)cc3)cccc12 | 0%[70.6 µM] | 79µM* | 35µM* | i
CCC1Oc2ccc(NS(=O)(=O)c3ccc(C)c(F)c3)cc2CN(Cc2ccc(OC)cc2)C1=O (centres undefined) | -20% | ? | 25µM* | i
COc1ccc(CC(=O)N2CCC(N3C(=O)c4c(c(C)nn4-c4ccccc4)C3C(C)C)C2)cc1 (centres undefined) | / | ? | 40µM* | /
CN(CC[C@H]1CN(C(=O)c2ccnc(Cl)c2)CC[C@H]1CC(=O)O)c1ccccc1 | -1%[70.6 µM] | -6%[172 µM] | 28µM* | i
CNC(=O)[C@@H]1C[C@H](Oc2ccccc2)CN1C(=O)CCOC | 4% | -9% | -6% | i
CCn1cnnc1-c1nn(C)c2c1CN(C(=O)CCCC1C(=O)Nc3ccccc31)CC2 (centres undefined) | 4% | i | i | i
O=C(c1cccnc1)N1CCCCCC1c1nnc(-c2ccccc2)o1 (centres undefined) | / | -16% | -17% | /
CNC(=O)[C@H]1C[C@H](Oc2ccccc2)CN1Cc1cn(C)c2ccc(OC)cc12 | -3% | 28µM* | 32µM* | i
Cc1noc(C)c1[S+](=O)([O-])N1CCN(c2nccc(Nc3ccccc3F)n2)CC1 | / | ? | -39% | /
O=C(N1CCC(Cc2nc(-c3ccc(F)cc3)no2)CC1)C1(c2ccccc2)CC1 | ? | ? | ? | i
O=C(NCc1cccc(C(F)(F)F)c1)C1CCc2nnc(-c3cccc(C(F)(F)F)c3)n21 (centres undefined) | / | ? | -25% | /
COc1ccccc1-c1nccc2c(=O)cc(N3CCOCC3)oc12 | 1%[70.6 µM] | ? | 25µM* | i
CC1CCCCC1Nc1ncnc2c1CN(C1CCCNCC1)C(=O)CN2C (centres undefined) | / | -1% | 5% | /
Cn1nccc1CN1CCC2(C1)C(=O)N(CCc1ccccc1)c1ccccc12 (centres undefined) | -1% | 35µM*! | ? | i
O=C(NC1CCCN(c2ccnc3ccnn23)C1)c1ccc(Cl)cc1 (centres undefined) | / | 40µM* | ? | /
CN(C)C(=O)c1ccnc(-c2nnc3ccc(N4CCCCC4)nn23)c1 | -2%[70.6 µM] | 5%[172 µM] | 32µM* | i
O=C(COc1ccccc1)N1CCC2(CC1)CC(N(C(=O)c1ccccc1)C1CC1)CCO2 (centres undefined) | -18% | ? | ? | i
Cc1cc(Cl)ccc1OCC(=O)N1CCC(c2n[nH]c(=O)n2-c2ccccc2)CC1 | 8% | ? | 40µM* | i
Clc1cccc(Nc2cnc3ccc(N4CCOCC4)nn23)c1 | ? | ? | ? | i
COc1ccc(C(=O)NC2CCCN(c3cc(-c4ccc(Cl)cc4)[nH]n3)C2)cc1 (centres undefined) | -25% | ? | 35µM* | ?
CCCN(CC1CCOC1)C(=O)NCc1ccc(F)cc1 (centres undefined) | 0% | -4% | -5% | i
O=C(NCc1ccc(F)cc1)c1nn(CCOc2ccccc2)c2c1CNCC2 | / | 40µM* | ? | /
Cc1ccc(CN2C(=O)NC3(CCCN(C(=O)c4cc5ccccc5[nH]4)C3)C2=O)cc1 (centres undefined) | -4% | ? | ? | ?
CCN1CCN(C(=O)c2cc(-c3ccccc3C(F)(F)F)nc3c2cnn3C)CC1 | / | i | -8% | /
